Assay results: the supplement of paper PMC10849652
Targets with a hit are over-represented here; the source holds about 8,800 in all. About 0.5% of all pairs of compound and target were hits. A number with no mark means an inactive call.

Experiments:
Experiment in all cases: log2 fold change, soluble protein after heating vs DMSO (PISA); higher = thermal stabilisation; K562 lysate, 10 uM; active = over 0.2 and 3.5 SD of the protein, either way, in both replicates (recomputed)
vorinostat = compound: O=C(CCCCCCC(=O)Nc1ccccc1)NO [vorinostat]
How it was run: (§1)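 K562 pellets were dounce-homogenised in PBS pH 7.4 containing 1 mM MgCl2, and the crude extract, at 1 mg/mL protein, was exposed to 10 μM compound for 30 min. Aliquots were heated for 3 min across 48°C-58°C, pooled, brought to 0.5% NP-40 at 4°C and spun at 21,000xg for 90 min, with the supernatant taken as soluble protein. TMTpro 16plex LC-MS/MS with equalised channel sums quantified that protein. Values are log-two fold changes in thermal stability relative to solvent controls, taken from duplicates.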

silmitasertib = compound: O=C(O)c1ccc2c(c1)nc(Nc1cccc(Cl)c1)c1ccncc12 [silmitasertib]
How it was run: as §1

[1] = compound: O=C1NC(=O)C(c2cnc3ccccn23)=C1c1cn2c3c(cc(F)cc13)CN(C(=O)N1CCCCC1)CC2
How it was run: as §1

entospletinib = compound: c1cn2cc(-c3ccc4cn[nH]c4c3)nc(Nc3ccc(N4CCOCC4)cc3)c2n1 [entospletinib]
How it was run: as §1

[2] = compound: NCC(=O)Nc1ccc(-n2nc(C(F)(F)F)cc2-c2ccc3c(ccc4ccccc43)c2)cc1
How it was run: as §1

Chain of UniProt Q9BRN9 (Q9BRN9 whole entry, looked up): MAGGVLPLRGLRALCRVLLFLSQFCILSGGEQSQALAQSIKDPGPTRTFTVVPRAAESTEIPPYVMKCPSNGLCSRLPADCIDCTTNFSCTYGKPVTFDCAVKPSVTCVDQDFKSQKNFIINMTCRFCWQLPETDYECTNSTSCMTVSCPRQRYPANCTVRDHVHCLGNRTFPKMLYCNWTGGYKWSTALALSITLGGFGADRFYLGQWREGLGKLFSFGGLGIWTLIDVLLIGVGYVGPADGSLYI
Chain of UniProt Q04726 (Q04726 whole entry, looked up): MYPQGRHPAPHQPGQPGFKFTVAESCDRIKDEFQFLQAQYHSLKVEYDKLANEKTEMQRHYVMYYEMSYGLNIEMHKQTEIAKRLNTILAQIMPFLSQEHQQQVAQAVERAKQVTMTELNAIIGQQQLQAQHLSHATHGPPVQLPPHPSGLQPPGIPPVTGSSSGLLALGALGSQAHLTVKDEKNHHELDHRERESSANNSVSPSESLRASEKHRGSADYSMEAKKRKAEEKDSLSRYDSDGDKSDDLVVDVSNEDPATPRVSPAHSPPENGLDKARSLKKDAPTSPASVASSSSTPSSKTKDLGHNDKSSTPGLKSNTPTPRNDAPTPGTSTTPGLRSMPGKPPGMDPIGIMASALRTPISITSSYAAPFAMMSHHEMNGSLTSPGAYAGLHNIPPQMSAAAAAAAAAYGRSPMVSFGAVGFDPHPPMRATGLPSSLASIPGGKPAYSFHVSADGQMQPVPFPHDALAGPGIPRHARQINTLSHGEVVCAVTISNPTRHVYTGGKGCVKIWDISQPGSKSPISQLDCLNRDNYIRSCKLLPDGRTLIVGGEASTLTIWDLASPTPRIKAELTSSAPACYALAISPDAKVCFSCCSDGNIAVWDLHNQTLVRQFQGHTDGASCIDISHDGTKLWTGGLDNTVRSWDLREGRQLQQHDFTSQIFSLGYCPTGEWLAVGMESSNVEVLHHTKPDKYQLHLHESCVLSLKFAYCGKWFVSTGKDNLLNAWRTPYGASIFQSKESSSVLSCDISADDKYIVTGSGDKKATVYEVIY
Chain of UniProt Q6Q0C0 (Q6Q0C0 whole entry, looked up): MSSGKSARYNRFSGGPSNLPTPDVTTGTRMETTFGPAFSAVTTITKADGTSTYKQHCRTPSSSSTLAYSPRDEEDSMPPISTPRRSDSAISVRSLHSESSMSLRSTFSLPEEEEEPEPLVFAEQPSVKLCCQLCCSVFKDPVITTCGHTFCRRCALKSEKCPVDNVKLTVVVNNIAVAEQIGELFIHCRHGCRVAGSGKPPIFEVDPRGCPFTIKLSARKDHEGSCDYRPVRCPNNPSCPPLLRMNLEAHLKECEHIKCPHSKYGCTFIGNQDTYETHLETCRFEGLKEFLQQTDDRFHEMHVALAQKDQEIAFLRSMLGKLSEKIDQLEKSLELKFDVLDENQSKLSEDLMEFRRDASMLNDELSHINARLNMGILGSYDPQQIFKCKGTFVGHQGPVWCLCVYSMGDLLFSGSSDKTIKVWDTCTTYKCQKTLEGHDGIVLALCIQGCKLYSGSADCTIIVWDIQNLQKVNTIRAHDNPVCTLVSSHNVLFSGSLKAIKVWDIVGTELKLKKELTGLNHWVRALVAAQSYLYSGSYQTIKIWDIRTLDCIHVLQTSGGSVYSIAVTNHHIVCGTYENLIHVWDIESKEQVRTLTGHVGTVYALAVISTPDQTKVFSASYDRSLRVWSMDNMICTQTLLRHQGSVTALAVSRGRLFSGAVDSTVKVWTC
Chain of UniProt P21580 (P21580 whole entry, looked up): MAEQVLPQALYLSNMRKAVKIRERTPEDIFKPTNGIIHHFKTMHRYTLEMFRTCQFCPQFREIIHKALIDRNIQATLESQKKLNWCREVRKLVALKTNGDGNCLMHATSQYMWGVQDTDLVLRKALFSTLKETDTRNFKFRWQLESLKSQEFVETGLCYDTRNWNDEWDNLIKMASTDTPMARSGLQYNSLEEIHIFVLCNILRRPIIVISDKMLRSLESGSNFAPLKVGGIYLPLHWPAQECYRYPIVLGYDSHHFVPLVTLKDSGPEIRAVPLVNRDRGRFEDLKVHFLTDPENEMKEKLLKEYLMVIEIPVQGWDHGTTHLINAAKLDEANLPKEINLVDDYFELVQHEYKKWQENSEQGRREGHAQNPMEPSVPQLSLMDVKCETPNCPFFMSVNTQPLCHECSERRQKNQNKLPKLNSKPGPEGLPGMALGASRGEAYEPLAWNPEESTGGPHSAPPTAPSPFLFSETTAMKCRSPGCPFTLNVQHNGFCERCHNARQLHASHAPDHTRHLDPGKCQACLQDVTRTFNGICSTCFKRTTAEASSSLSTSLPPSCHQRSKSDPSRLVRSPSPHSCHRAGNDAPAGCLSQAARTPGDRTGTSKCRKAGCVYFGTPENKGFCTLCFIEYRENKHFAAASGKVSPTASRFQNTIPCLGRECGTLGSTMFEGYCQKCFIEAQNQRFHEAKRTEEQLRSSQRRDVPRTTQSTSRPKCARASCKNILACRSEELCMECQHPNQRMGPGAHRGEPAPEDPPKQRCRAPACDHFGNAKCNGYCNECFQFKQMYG
Chain of UniProt Q9NPG3 (Q9NPG3 whole entry, looked up): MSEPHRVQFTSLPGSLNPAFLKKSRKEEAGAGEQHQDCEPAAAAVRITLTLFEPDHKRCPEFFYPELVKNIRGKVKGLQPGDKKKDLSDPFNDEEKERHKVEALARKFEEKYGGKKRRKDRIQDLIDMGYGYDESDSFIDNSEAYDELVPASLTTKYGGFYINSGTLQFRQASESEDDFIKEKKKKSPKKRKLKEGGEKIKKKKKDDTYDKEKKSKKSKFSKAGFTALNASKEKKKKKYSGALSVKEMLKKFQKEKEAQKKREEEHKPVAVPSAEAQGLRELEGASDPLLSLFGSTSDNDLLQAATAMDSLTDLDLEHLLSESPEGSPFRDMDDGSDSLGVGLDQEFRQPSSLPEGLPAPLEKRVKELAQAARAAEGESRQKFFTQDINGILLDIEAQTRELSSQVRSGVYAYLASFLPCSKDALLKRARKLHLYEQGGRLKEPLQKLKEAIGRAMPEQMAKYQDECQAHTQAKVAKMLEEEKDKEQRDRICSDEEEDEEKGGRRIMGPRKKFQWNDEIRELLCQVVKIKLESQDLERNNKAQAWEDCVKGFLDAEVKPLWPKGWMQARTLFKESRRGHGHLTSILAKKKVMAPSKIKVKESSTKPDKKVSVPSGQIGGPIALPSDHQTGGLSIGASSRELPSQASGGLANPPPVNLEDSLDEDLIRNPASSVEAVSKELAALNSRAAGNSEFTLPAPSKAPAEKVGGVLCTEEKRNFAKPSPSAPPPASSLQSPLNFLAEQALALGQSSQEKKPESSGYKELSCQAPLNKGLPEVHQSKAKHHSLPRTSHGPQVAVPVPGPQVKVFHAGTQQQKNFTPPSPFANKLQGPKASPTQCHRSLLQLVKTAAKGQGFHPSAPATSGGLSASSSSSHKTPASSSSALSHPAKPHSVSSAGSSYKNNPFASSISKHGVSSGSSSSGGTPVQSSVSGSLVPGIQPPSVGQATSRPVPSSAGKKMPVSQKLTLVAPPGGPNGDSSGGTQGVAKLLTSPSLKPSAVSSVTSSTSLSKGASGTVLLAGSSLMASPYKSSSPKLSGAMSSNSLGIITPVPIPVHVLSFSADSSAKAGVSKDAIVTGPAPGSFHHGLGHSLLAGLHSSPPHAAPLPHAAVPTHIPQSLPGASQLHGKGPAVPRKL
Chain of UniProt Q8NBN3 (Q8NBN3 whole entry, looked up): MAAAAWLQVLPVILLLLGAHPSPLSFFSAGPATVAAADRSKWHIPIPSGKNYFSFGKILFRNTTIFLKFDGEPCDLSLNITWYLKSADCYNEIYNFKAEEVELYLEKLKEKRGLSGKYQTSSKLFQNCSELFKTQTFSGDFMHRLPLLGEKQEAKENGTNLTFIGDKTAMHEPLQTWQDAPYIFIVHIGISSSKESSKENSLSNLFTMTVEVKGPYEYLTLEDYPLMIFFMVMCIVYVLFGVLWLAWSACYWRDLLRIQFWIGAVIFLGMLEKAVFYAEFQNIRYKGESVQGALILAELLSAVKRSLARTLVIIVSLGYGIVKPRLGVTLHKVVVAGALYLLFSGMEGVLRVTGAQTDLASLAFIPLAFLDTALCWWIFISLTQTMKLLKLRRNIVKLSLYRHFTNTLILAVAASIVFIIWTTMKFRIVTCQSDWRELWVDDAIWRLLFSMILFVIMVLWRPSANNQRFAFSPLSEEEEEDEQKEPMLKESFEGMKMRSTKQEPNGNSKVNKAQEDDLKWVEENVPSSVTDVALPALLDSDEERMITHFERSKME
Chain of UniProt A6NHL2 (A6NHL2 whole entry, looked up): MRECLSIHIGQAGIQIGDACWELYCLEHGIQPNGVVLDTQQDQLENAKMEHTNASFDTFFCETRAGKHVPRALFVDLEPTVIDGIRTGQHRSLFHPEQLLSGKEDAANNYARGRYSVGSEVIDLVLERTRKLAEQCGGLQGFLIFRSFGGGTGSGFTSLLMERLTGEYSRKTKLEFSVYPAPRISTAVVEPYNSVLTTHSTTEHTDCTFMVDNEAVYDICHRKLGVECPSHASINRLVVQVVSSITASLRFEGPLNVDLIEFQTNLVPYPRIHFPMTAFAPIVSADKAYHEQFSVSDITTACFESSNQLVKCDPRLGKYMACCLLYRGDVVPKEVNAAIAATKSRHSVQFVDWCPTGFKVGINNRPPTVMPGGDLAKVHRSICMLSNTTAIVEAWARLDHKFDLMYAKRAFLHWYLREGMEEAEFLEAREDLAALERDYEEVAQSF
Chain of UniProt Q8TBZ6 (Q8TBZ6 whole entry, looked up): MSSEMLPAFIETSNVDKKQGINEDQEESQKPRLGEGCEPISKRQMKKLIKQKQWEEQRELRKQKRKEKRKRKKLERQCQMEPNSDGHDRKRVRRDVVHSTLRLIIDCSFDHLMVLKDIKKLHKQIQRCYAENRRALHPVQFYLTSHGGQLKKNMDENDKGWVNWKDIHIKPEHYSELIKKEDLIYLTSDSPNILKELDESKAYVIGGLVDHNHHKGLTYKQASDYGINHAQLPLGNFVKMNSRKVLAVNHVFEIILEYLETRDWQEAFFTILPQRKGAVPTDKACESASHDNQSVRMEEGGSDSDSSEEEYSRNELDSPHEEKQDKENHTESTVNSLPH
Chain of UniProt P62328 (P62328 whole entry, looked up): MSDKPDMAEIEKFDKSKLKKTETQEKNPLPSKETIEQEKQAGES

| Target | log2 fold change (vorinostat) | log2 fold change (silmitasertib) | log2 fold change [1] | log2 fold change (entospletinib) | log2 fold change [2] |
| --- | --- | --- | --- | --- | --- |
| TRPM4 (UniProt Q8TD43) | 0.161 | -0.091 | -0.078 |  |  |
| TCF20 (UniProt Q9UGU0) | -0.067 | 0.054 | -0.056 |  |  |
| TNFAIP3 (UniProt P21580) | -0.12 | -0.003 | 0.004 | 0.044 |  |
| TEC (UniProt P42680) |  |  |  | 0.037 | -1.05 (active) |
| UBAP2, A0A0D9SFI5 |  |  | -0.094 |  |  |
| TFPI isoform 2 (UniProt P10646) |  |  | 0.019 |  | 0.184 |
| TRMT10A (UniProt Q8TBZ6) | 0.072 | -0.058 | -0.063 | -0.012 | 0.032 |
| UBN1 (UniProt Q9NPG3) |  |  | -0.463 | -0.034 | 0.048 |
| TRIM3 (UniProt O75382) | -0.055 | -0.179 |  | -0.056 | -0.304 |
| TMSB4X (UniProt P62328) | 0.103 | -0.076 | 0.219 | -0.158 |  |
| TPD52L2 isoform 3 (UniProt O43399) | 0.258 | -0.058 |  |  |  |
| TGFBR1 isoform 2 (UniProt P36897) | 0 | 0.076 |  | -0.004 |  |
| TCF4 (UniProt P15884) |  |  | 0.078 | -0.074 |  |
| TASP1 (UniProt Q9H6P5) | 0.481 (active) | -0.018 | 0.029 | 0.21 |  |
| TXNRD2 isoform 3 (UniProt Q9NNW7) | -0.94 (active) | -0.194 |  |  |  |
| TENM4 (UniProt Q6N022) |  |  | 0.143 |  |  |
| TCF3 isoform 2 (UniProt P15923) | -0.196 | -0.056 | 0.043 |  |  |
| UBR4 isoform 4 (UniProt Q5T4S7) | -0.792 (active) | -0.004 |  | 0.205 | -0.145 |
| TNIK isoform 5 (UniProt Q9UKE5) |  |  | -0.134 |  |  |

| Target | log2 fold change (vorinostat) | log2 fold change (silmitasertib) | log2 fold change [1] | log2 fold change (entospletinib) | log2 fold change [2] |
| --- | --- | --- | --- | --- | --- |
| UBAP2L (UniProt F8W726) |  |  | 0.021 |  | 0.062 |
| TM2D3 (UniProt Q9BRN9) | 0.096 | 0.339 |  | -0.184 |  |
| TUBAL3 (UniProt A6NHL2) | -0.195 | 0.069 |  | -0.026 | 0.083 |
| TFPT (UniProt P0C1Z6) | 0.289 | -0.18 |  |  |  |
| THAP9 (UniProt Q9H5L6) |  |  | 0.09 | 0.059 | 0.207 |
| U2AF1L5 (UniProt P0DN76) | -0.363 | -0.069 |  | 0.016 |  |
| TMEM87A (UniProt Q8NBN3) | 0.074 | 0.007 | -0.013 | 0.029 | 0.001 |
| TRAF7 (UniProt Q6Q0C0) |  |  | 0.059 | 0.058 | 0.052 |
| TEDC1 (UniProt Q86SX3) | -0.356 (active) | 0.068 | -0.012 | -0.032 |  |
| TMEM154 (UniProt Q6P9G4) |  |  | 0.008 | -0.056 |  |
| UCP2 (UniProt P55851) |  |  | 0.035 |  | -0.12 |
| UBAP2L isoform 1 (UniProt Q14157) |  |  | 0.088 |  |  |
| TIAL1 isoform 2 (UniProt Q01085) | 0.041 | 0.023 | -0.049 | 0.028 | -0.001 |
| TPM1 (UniProt H7BYY1) | 0.136 | -0.024 | -0.049 | 0.008 | 0.057 |
| TUBB4A (UniProt P04350) | -0.448 (active) | 0.065 | 0.095 | -0.056 |  |
| TLE3 isoform 5 (UniProt Q04726) | 0.144 | 0.019 | -0.058 | -0.002 |  |
| UBXN2B (UniProt Q14CS0) | 0.085 | 0.053 |  | -0.032 | 0.095 |
| TMPO isoform 2 (UniProt P42167) |  |  |  | 0.032 | -0.066 |
